In the library only some 2.1% were active in any assay of this set; here they are far more common.
D2 ag-1 = human D2 receptor agonism in beta-arrestin assay | DiscoveRx PathHunter D2 beta-arrestin, luminescence, 90 min; 100% = 57 uM dopamine signal | P14416 | AID 624465 | hit rate 0.084% among 360,000 | activation, % (test concentration not listed); in the data active means activation above about 40%
Target sequence (P14416 whole entry, looked up): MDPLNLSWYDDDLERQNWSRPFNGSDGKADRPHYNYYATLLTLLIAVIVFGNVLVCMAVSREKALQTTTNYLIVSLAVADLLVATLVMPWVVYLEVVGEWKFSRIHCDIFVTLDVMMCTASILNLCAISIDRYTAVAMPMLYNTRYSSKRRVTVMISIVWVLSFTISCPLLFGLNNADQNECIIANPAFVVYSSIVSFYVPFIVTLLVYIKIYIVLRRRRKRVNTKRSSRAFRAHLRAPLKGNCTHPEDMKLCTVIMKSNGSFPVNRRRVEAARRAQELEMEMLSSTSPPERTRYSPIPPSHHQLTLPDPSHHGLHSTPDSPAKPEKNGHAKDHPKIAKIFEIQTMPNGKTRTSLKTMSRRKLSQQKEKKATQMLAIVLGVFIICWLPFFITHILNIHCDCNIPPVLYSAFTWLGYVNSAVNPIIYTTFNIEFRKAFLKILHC
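Agonist mode: compounds alone added to overnight-plated D2 PathHunter cells for 90 min at 37 C, with 57 uM final dopamine (EC100) defining full response. Beta-arrestin recruitment detected by chemiluminescent reagent, read after 1 h at ambient temperature.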
D2 PAM-1 = D2 dopamine receptor (human) potentiation. HEK293 T-REx D2, calcium flux, EC20 dopamine potentiation. hit rate 0.34% among 340,000. potentiation, % at 10 µM;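 active means potentiation over 3 SD above the plate norm, cut at about 30% in these data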
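Tetracycline-induced Hek293 Trex D2 cells, force-coupled to calcium, loaded with no-wash calcium dye. Compound added with 180 s kinetic read for agonism, then EC20 dopamine and a further 180 s read for potentiation.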
D2 PAM-2 = human D2 receptor positive allosteric modulation | P14416 | DiscoveRx D2 beta-arrestin cells, luminescence, 90 min; 100% = 57 uM dopamine signal | potentiation, % (concentration not given with the values) | hit rate 0.23% among 360,000; in the data active means potentiation above about 50%
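D2 cells co-treated with compound plus 50 nM dopamine (EC20) for 90 min at 37 deg C to detect potentiation. Beta-arrestin recruitment was read as enzyme-fragment luminescence after 1 h at ambient temperature. Full response was set by 57 uM dopamine.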
LDHA block = blocks human lactate dehydrogenase A | P00338 | purified LDHA, NADH/diaphorase-resazurin fluorescence; hits give low values | activity change, % (values are at about 110 or 230 µM) | hit rate 0.15% among 480,000 | AID 1347041; in the data active means activity change below about -30%
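Resorufin fluorescence (ex540/em590), read at 0 and 20 min after diaphorase/resazurin addition, reports the NADH left after a 5 min room-temperature reaction of 2 nM human LDH5 with 0.06 mM NADH and 0.2 mM pyruvate.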
D2 ag-2 = agonists of human D2 dopamine receptor. P14416. HEK293 T-REx D2 cells, calcium flux agonist mode. activation, % at 2 µM. hit rate 0.53% among 340,000. AID 485358;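 active means activation over 3 SD above normal in the single-dose calcium agonist read, cut at about 30% in these data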
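In this primary screen, compounds producing a positive calcium signal within 180 s of addition to tetracycline-induced, force-coupled HEK293 Trex D2 cells are flagged; cells are dye-loaded with a no-wash calcium kit beforehand.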
D2 antagonist = D2 dopamine receptor (human) antagonism; inhibition, % at 10 µM; HEK293 TREx D2 cells, calcium flux, dopamine EC80; hit rate 2% among 340,000; P14416; in the data active means inhibition above about 30%; inactive means below that, where a call was filed
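Antagonism is scored as inhibition of an EC80 dopamine-evoked calcium signal in a force-coupled, tetracycline-inducible HEK293 T-REx D2 line, with compound present 180 s before agonist.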
A number is an active result; i = inactive; nt = no result given.

SMILES | D2 ag-1 | D2 PAM-1 | D2 PAM-2 | LDHA block | D2 ag-2 | D2 antagonist
CCN(CC(=O)NCc1cccs1)C(=O)C1CC(=O)N(c2cccc3ccccc23)C1 (stereo not given) | nt | nt | nt | i | nt | nt
Oc1cccc(C2c3[nH]c4ccccc4c3CCN2Cc2ccc3c(c2)CCO3)c1 (stereo not given) | i | i | i | i | i | i
Cc1cccc(NC(=S)NCCc2ccc(C(F)(F)F)cc2)c1 | nt | nt | nt | i | nt | nt
CCC(CC)NC(=O)CN1CCN(S(=O)(=O)c2ccc(Br)s2)CC1 | i | i | 50 | i | i | i
c1ccc2c(OCCCN3CCCCCC3)cccc2c1 | i | i | i | i | i | 74
COc1ccc(NC(=O)COC(=O)CCCOc2ccc(Cl)cc2Cl)cc1Cl | i | i | i | i | i | i
CCOC(=O)C1=NOC(CNC(=O)c2c(-c3ccccc3Cl)noc2C)C1 (stereo not given) | i | i | i | i | i | i
CCC(C)(C)C(=O)Nc1ncc(S(=O)(=O)c2ccc([N+](=O)[O-])cc2)s1 | i | 30.8 | 87.6 | i | i | i
CCOC(=O)C1=CN(Cc2ccc(OC)cc2)C=C(C(=O)OCC)C1c1cccs1 | i | i | i | i | i | 42
CC1(C)C(=O)N(CCN2CCC(C(=O)c3ccc(F)cc3)CC2)c2ccccc21 | i | i | i | i | i | i
CC(C)c1ccc(NC(=S)N2CCN(Cc3ccccc3)CC2)cc1 | i | i | i | i | i | i
Cn1c(C(=O)Nc2ccc3c(c2)OCO3)cc2c(=O)n(C)c3ccccc3c21 | i | 31.4 | i | i | i | i
Cn1cc(C(=O)NC2CCCCCCC2)c(=O)c2cc(S(=O)(=O)N3CCCC3)ccc21 | i | 31.7 | i | i | i | i
Cc1[nH]c2ccc(Cl)cc2c1CCNC(=S)NC(C)(C)C | nt | nt | nt | i | nt | nt
Clc1ccc(CN2CCC(c3nc4ccc(Cl)cc4[nH]3)CC2)cc1 | i | i | i | i | i | 82
N#CC1=C(N)Oc2c(c(=O)[nH]c3ccccc23)C1c1ccccc1 (stereo not given) | nt | nt | nt | i | nt | nt
Cc1ccc(NC(=O)C2CCN(S(=O)(=O)c3ccc4c(c3)NC(=O)CO4)CC2)cc1 | i | i | i | i | i | 32
COc1ccc(C(=O)NC2CCCCC2)cc1 | nt | nt | nt | i | nt | nt
COC(=O)c1ccccc1NC(=O)c1ccc(N2CCCN(Cc3ccccc3F)C2=O)cc1 | nt | nt | nt | i | nt | nt
c1ccc(Cn2ncc3c2CCCC3NCc2cscn2)cc1 (stereo not given) | nt | nt | nt | i | nt | nt
COc1ccc(N2CCN(Cc3cc4c(cc3O)CCC4)CC2)cc1 | i | i | i | i | i | i
O=c1[nH]c2c(c(=O)[nH]1)CCC2 | i | i | i | i | i | 36.9
CC1(CI)CSc2sc3ccccc3[n+]21 (stereo not given) | nt | nt | nt | i | nt | nt
COc1ccccc1N1CCN(C(=O)c2ccc(CS(=O)(=O)c3ccccc3OC)o2)CC1 | i | 47 | i | i | i | i
CC(=O)N1c2ccc(S(=O)(=O)N3CCCC3C(=O)Nc3ccc(C)cc3)cc2CC1C (stereo not given) | i | i | i | i | i | 37
SMILES | D2 ag-1 | D2 PAM-1 | D2 PAM-2 | LDHA block | D2 ag-2 | D2 antagonist
CN1CCN(Cc2c(C#N)c3ccccc3n2C)CC1 | i | i | i | i | i | i
COc1ccc(NC(=O)c2cnc(SC)nc2C)c(OC)c1 | i | i | i | i | i | 38
CC(C)C[C@H]1CN=C(Nc2ccccc2)N1CCc1ccc(F)cc1 | i | i | i | i | 59 | 73
CCCCN(C(=O)C1CC(=O)N(c2ccc3c(c2)OCCO3)C1)c1c(N)n(CCCC)c(=O)[nH]c1=O (stereo not given) | i | i | i | i | i | i
COC(=O)C1C(=O)CC(C)(O)C(C(=O)OC)C1c1ccc(C)cc1 (stereo not given) | nt | nt | nt | i | nt | nt
CCOP(=O)(OCC)/C(=N/OC(=O)c1cccc([N+](=O)[O-])c1)C(N)=O | i | i | i | i | i | i
Cc1cccc(-c2cccc(N)c2)c1 | nt | nt | nt | i | nt | nt
CN(C(=O)COc1ccc2c(=O)c(Oc3ccccc3)coc2c1)c1ccccc1 | nt | nt | nt | i | nt | nt

Bioassay records from PubChem.
